TDP1 cell noCPT: qHTS for Inhibitors of human tyrosyl-DNA phosphodiesterase 1 (TDP1): qHTS in cells in absence of CPT. DT40 Tdp1-/- hTDP1 cells, no CPT, ATP luminescence, 48 h. AID 686978, 2013. 420,000 tested, 15% active. Potency, µM (highest dose often 46.2 µM), inactives show at the top dose activity change, negative = growth inhibition, hits mostly inhibitors; note: potency is the fitted concentration of half-maximal effect; nearly all actives have a fitted effect of over 55% in size
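Readout: luminescence from CellTiter-Glo after 30 min in the dark at RT. Cells: DT40 Tdp1-/- with stable hTDP1, 400/well. Exposure: compounds alone, ≥48 hr, 37 °C.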
IL-1B inflam inh: qHTS for Inhibitors of Inflammasome Signaling: IL-1-beta AlphaLISA Primary Screen; 360,000 tested, 4.7% active; AID 743279, 2014; THP-1 LPS/ATP IL-1B secretion, AlphaLISA, 16 h; hits give low values; activity change, % at 57.5 µM; in the data active = activity change below about -50%; inconclusive = mostly about -30% to -49%
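THP-1 cells pretreated 1 hr with compounds (up to 57.5 uM final), then stimulated with LPS (250 ng/mL final) plus ATP (1.25 mM final); secreted IL-1B measured by AlphaLISA after 16 hr, decreased signal indicating inhibition.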
VP16 counter: VP16 counterscreen qHTS for inhibitors of ROR gamma transcriptional activity | Drosophila S2 Gal4-VP16 UAS-luciferase, luminescence, 20 h | Potency, µM (doses to about 53.6 µM), for inactives: at the top dose activity, negative = inhibition, actives largely listed as inhibitors | 310,000 tested, 3.5% active | AID 2546, 2010;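 note: Gal4-VP16 expression switched on by copper sulfate through the metallothionein promoter; potency is the fitted concentration of half-maximal effect; nearly all actives have a fitted effect of over 50% in size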
LDHA block: qHTS assay for inhibitors of human lactate dehydrogenase; L-lactate dehydrogenase A chain (Homo sapiens), P00338; purified LDHA, NADH/diaphorase-resazurin fluorescence; hits give low values; activity change, % (values are at about 110 or 230 µM); 480,000 tested, 0.15% active; AID 1347041, 2019; in the data active = activity change below about -30%; inconclusive = mostly about -25% to -30%;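 note: plate controls were DMSO wells for no effect and wells without enzyme for full effect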
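Human LDH5 (2 nM) was incubated with 0.06 mM NADH and 0.2 mM pyruvate for 5 min at room temperature in Tris pH 7.4. Remaining NADH was coupled through diaphorase/resazurin, and resorufin fluorescence was read at 0 and 20 min.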
DT40 TDP1 CPT: qHTS for Inhibitors of human tyrosyl-DNA phosphodiesterase 1 (TDP1): qHTS in cells in presence of CPT | chicken DT40 Tdp1-/-;hTDP1 cells + 20 nM CPT, ATP luminescence, 48 h | Potency, µM (top dose mostly 46.2 µM), for the others: at the highest dose activity change, negative = growth inhibition, usual class: inhibitors | 420,000 tested, 12% active | AID 686979, 2013; note: potency is the fitted concentration of half-maximal effect; nearly all actives have a fitted effect of over 55% in size
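Cell growth measured by CellTiter-Glo luminescence after a minimum 48 h, 37 C compound exposure with 20 nM CPT in Tdp1-knockout DT40 cells stably expressing hTDP1, seeded 400/well; qHTS titration format.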
RORg inh: qHTS for inhibitors of ROR gamma transcriptional activity | AID 2551, 2010 | Drosophila S2 Gal4-RORgamma UAS-luciferase reporter, 20 h | 310,000 tested, 5.4% active | Potency, µM (series often up to 53.6 µM), without a hit: at the highest dose activity change, negative = inhibition, most hits filed as inhibitors; note: potency is the fitted concentration of half-maximal effect; nearly all actives have a fitted effect of over 60% in size
Target sequence (P51450 whole entry, looked up, the tested form may be a part): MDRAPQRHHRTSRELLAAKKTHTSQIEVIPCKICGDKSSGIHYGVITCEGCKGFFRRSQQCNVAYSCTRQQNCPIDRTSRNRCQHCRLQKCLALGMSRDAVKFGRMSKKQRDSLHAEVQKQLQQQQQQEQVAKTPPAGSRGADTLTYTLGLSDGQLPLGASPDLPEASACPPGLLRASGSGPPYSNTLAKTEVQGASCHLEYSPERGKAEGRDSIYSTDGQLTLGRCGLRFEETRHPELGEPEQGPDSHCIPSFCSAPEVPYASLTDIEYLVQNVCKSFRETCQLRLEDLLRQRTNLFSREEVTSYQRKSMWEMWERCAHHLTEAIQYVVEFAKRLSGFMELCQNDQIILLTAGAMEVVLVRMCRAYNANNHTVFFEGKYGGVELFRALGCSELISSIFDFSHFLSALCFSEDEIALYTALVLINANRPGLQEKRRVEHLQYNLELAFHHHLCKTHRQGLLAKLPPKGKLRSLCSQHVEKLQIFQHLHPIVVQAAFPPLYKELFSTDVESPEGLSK
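Luminescence from a UAS-regulated Photinus luciferase reporter in stably transfected Drosophila Schneider cells is measured; decreased signal marks ROR gamma inhibition. Fusion expression is induced by 700 uM copper sulfate for 20 hr.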
An asterisk follows results filed as active; i = inactive; ? = inconclusive; nt = no result given; [ ] = another dose, or the depositor's remark. Most compounds without a hit are left out; they make up all but 18% or so of the library. Unless noted, calls come from the whole dose curve; as a rule, active = well fitted curve in the direction sought with a large enough effect; inconclusive = small, poorly fitted or top-dose-only effect, or another doubt; inactive = no such curve, though single readings can be large; an effect the other way counts as inactive or inconclusive. Unless noted, % is set by controls: 0 for no effect and ±100 for the full control effect.

SMILES | TDP1 cell noCPT | IL-1B inflam inh | VP16 counter | LDHA block | DT40 TDP1 CPT | RORg inh
COc1cc(C(=O)Nc2ccc3c(c2)CCN3C(C)=O)cc(OC)c1OC | 2.1µM* | 0 | -2% | -2 | ? | -34%
CCN(C(=O)c1ccc2c(Cl)c3c(nc2c1)CCC3)c1ccc(C)c(C)c1 | 21µM* | -81* | -9% | 6 | 21µM* | ?
CC(C)(C)C1CCc2c(C(=O)NNC(=O)/C=C/C(=O)O)csc2C1 (configuration not stated) | -3% | -20 | 14µM* | -4 | 21% | ?
CC(Cl)C(=O)NC(C)C1CC2CCC1C2 (configuration not stated) | nt | nt | nt | 2 | nt | nt
CCOC(=O)N1CCN(c2ccc(NS(=O)(=O)c3cc(F)ccc3F)cc2C(=O)O)CC1 | nt | nt | nt | -8 | nt | nt
COc1cc(CCCN2C(=O)C(=O)NC[C@@H]2CCCCN)cc(OC)c1OC | 0% | -5 | -14% | -11 | -3% | -26%
COc1ccc(-c2cc(=O)n(-c3ccc(C)c(C)c3)[nH]2)cc1 | nt | nt | nt | 6 | nt | nt
C/C(=N\NC(=O)c1cc2ccccc2cc1O)c1cccs1 | 13µM* | -50* | ? | 5 | -21% | -38%
CC(C)C(C(=O)NC1CCCC1)N1CCC(O)(c2ccc(Cl)cc2)CC1 (configuration not stated) | ? | -3 | nt | -7 | ? | nt
CS(=O)(=O)N1CCCC(C(=O)Nc2ccccc2SC2CCCC2)C1 (configuration not stated) | nt | nt | nt | 4 | nt | nt
Cc1ccccc1S(=O)(=O)N1C[C@H]2CON(C)[C@H]2C[C@H]1c1cccc(-c2ccc(C#N)cc2)c1 | ? | -11 | nt | 1 | 21µM* | nt
CCOc1ccc2ncc3c(-c4ccccc4)nn(CC(=O)Nc4cccc(F)c4)c3c2c1 | -11% | nt | nt | -4 | -7% | nt
COc1ccc(Nc2oc(/C=C/c3cccc(OC)c3)nc2C#N)cc1 | ? | nt | nt | -1 | 18µM* | nt
Cc1ccc(-c2nc(CS(=O)(=O)CC(=O)NCCCN(Cc3ccccc3)C(C)C)c(C)o2)cc1 | ? | -4 | 6% | 0 | ? | 10%
O=C(NC1CCCCC1)C(c1ccc(-c2ccccc2)cc1)n1c(=O)c(-c2ccco2)nc2ccccc21 (configuration not stated) | 15µM* | 20 | nt | 0 | ? | nt
CCOC(=O)c1sc2nc(C)nc(NCc3ccc(F)cc3)c2c1C | 26µM* | ? | 0% | 7 | 26µM* | 63%
Cc1ccc(Cl)cc1-c1cc(C(=O)NCC2CCCCC2)[nH]n1 | 18µM* | -51* | nt | -10 | ? | nt
Cc1ccc(-c2nnc(N3CCCCCC3)c3ccccc23)cc1 | 16µM* | nt | ? | -3 | ? | ?
O=C(O)C1(c2ccc(Cl)cc2)CCCC1 | nt | nt | nt | -3 | nt | nt
O=C(N/N=C/c1c(O)ccc2ccccc12)c1ccc(Br)o1 | 4.6µM* | 91 | 2.8µM* | 9 | 5.2µM* | 3.2µM*
COc1ccc(Cl)c(NC(=O)c2sc3nc(-c4ccncc4)ccc3c2N)c1 | nt | nt | nt | -6 | nt | nt
NC(=O)c1cc(Cc2ccccc2)sc1NC(=O)c1ccco1 | 12µM* | -56* | ? | 1 | ? | ?
Cc1ccc(C)n1-c1c(C(=O)NCCC(C)C)sc2ncccc12 | 18µM* | nt | nt | 0 | 16µM* | nt
Cc1cccc(NC(=O)CCC2CCN(C(=O)C3CC=CCC3)CC2)c1 (configuration not stated) | 12µM* | i | -4% | -13 | 12µM* | 31%
COc1cc(C2SCCS2)ccc1OC(=O)c1ccc2ncsc2c1 | nt | nt | nt | 0 | nt | nt
SMILES | TDP1 cell noCPT | IL-1B inflam inh | VP16 counter | LDHA block | DT40 TDP1 CPT | RORg inh
COc1cc(OC)cc(C(=O)N/N=C/c2ccc(OC)c(COc3ccc4ccccc4c3)c2)c1 | 6.5µM* | 39 | -7% | 3 | 4.1µM* | 25%
COc1ccc(C(=O)NC(=S)Nc2cc3oc4ccccc4c3cc2OC)cc1 | ? | 21 | 8% | 2 | -25% | ?
CCOC(=O)c1c(NC(=O)C(C)Sc2cn(CCNC(=O)c3c(F)cccc3F)c3ccccc23)sc2c1CCC2 (configuration not stated) | 16µM* | nt | nt | -2 | 21µM* | nt
CCN(CC)S(=O)(=O)c1ccc2oc(SCC(=O)NC3CC3)nc2c1 | -11% | 27 | -2% | -3 | -24% | 1%
CC(=O)c1cccc(NC(=O)CCCNC(=O)c2ccc(Cl)cc2)c1 | -19% | 35 | -16% | -3 | 3% | -15%
COc1ccccc1OCCn1cnc2c1c(=O)n(C)c(=O)n2C | nt | nt | nt | 12 | nt | nt
COc1ccc(/C=N/NC(=O)CCCOc2ccc(Cl)cc2Cl)cc1[N+](=O)[O-] | 16µM* | -6 | ? | -10 | ? | ?
O=C(Nc1nnc(-c2ccco2)o1)C1CC1 | -2% | -7 | ? | 4 | 2% | 10µM*
Cc1ccc(Cc2c(-c3ccc(Cl)cc3)nc3ccc(Cl)cn23)cc1 | 21µM* | 6 | nt | -5 | ? | nt
Cc1ccc(CNC(=O)C2CCCN(c3ncnc4onc(-c5ccc(F)cc5)c34)C2)cc1 (configuration not stated) | 18µM* | nt | nt | -24 | ? | nt
C[C@@H]1CCCCO[C@H](CN(C)Cc2ccc3c(c2)OCO3)[C@@H](C)CN([C@H](C)CO)C(=O)c2cc(NC(=O)c3ccccc3)ccc2O1 | 15µM* | ? | nt | 0 | 21µM* | nt
Cc1c(Cl)cccc1Nc1nc(NCCO)c2ccccc2n1 | ? | -108* | nt | -5 | ? | nt
COc1ccc(C(=O)N2CCCCC2c2cc(C(=O)NCc3ccc(F)cc3)no2)cc1 (configuration not stated) | ? | -11 | nt | -2 | 16µM* | nt
CCOc1cc2sc(N3CCC(C(=O)Nc4cc(C)cc(C)c4)CC3)nc2cc1Br | -54% | nt | nt | 0 | 21µM* | nt
COc1ccccc1C(=O)NC(=O)COC(=O)c1ncc(Cl)c(Cl)c1Cl | -5% | 10 | nt | 1 | ? | nt
CC(C)CC(NC(=O)C1CCC(C)CC1)C(=O)O (configuration not stated) | nt | nt | nt | 6 | nt | nt
COc1ccc(NC(=O)c2nc[nH]c2C(=O)N[C@@H](C)c2ccccc2)cc1 | ? | -22 | 8.9µM* | 1 | ? | 6.3µM*
CCCCN(CC)c1ccc(NS(=O)(=O)c2cccs2)cc1C(=O)O | nt | nt | nt | 3 | nt | nt
Cc1ccc(-c2nn(-c3ccccc3)cc2C=C2SC(=S)N(CCS(=O)(=O)O)C2=O)cc1 | ? | -3 | nt | -2 | -23% | nt
